Screens as filed in PubChem BioAssay.
Shown are actives, neighbours in structure and some others; about 6.9% of the full set was active somewhere.
KB-3-1 tox: KB-3-1 parental cell cytotoxicity | KB-3-1 viability, CellTiter-Glo ATP luminescence, 72 h | 1.4% of 400,000 active | Potency, µM (doses to about 46.1 µM), usual class: cytotoxic | AID 1347075; further: potency means the concentration at half of the fitted maximal effect; on the % scale 0 is the no-effect control and ±100 the full control effect; nearly all actives have a fitted effect of over 60% in size
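Luminescent ATP read-out (CellTiter-Glo) measures survival of drug-naive KB-3-1 cells after 72 h compound exposure at 37 °C. Titration series was screened from lowest to highest concentration, with DMSO vehicle plates as background controls.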
KB-V1 cytotox: KB-V1 MDR subline cytotoxicity; AID 1347076; KB-V1 MDR cells viability, CellTiter-Glo, 72 h; Potency, µM (titrated, usually from 46.1 µM), actives largely listed as cytotoxic; 3.4% of 400,000 active; further: potency means the concentration at half of the fitted maximal effect; on the % scale 0 is the no-effect control and ±100 the full control effect; nearly all actives have a fitted effect of over 60% in size
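Readout: CellTiter-Glo luminescence, 10 min after addition. Cells: KB-V1 MDR subline, 72 h at 37 degrees C with compound. Analysis: corrected, normalized data fitted to concentration-effect curves.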
ASM inhibitor: blocks human secretory acid sphingomyelinase | AID 504937 | 0.006% of 340,000 active | placental ASM, HMU-PC fluorogenic substrate, 60 min | Potency, µM (top dose mostly 57.5 µM), for inactives: at the top dose activity change, negative = inhibition, hits mostly inhibitors | P17405; further: potency means the concentration at half of the fitted maximal effect
Target sequence (P17405 47-631 limits assumed): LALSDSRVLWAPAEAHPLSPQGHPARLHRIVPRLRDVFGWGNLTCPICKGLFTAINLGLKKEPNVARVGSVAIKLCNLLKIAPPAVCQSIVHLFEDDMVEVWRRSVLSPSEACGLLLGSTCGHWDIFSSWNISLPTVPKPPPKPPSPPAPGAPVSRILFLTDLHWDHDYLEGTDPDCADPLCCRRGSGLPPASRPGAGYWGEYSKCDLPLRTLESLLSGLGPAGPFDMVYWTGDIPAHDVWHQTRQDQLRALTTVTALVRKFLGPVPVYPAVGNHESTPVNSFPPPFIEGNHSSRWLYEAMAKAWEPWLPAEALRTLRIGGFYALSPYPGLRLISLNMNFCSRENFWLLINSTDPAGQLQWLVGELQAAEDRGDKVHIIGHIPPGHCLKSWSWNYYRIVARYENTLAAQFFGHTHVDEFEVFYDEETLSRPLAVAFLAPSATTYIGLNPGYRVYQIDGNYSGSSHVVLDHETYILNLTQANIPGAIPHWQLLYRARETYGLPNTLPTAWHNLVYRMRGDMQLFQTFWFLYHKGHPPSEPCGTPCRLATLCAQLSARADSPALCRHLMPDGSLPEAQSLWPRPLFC
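Human placenta-derived ASM preincubated with compound 10 min at room temperature, then reacted with 9 uM (final) fluorogenic HMU-PC substrate for 60 min at 37 C. Stop solution raises pH to 10; fluorescence read at Ex 386/Em 447 nm.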
SW480 rereplic: inducers of DNA re-replication in SW480 colon cancer cells | SW480 DNA re-replication, Hoechst DNA content imaging, 48 h | Potency, µM (series often up to 46.1 µM), for inactives: at the highest dose re-replication activation, hits mostly activators | 1.8% of 340,000 active | AID 624297; further: potency means the concentration at half of the fitted maximal effect; % of control where 0% means no effect; nearly all actives have a fitted effect of over 55% in size
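Image-based DNA-content assay: after two days of treatment, nuclei were labelled with the DNA dye Hoechst and imaged, and hits were compounds raising the count of nuclei showing high fluorescence intensity.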
MCF10A rereplic: DNA re-replication induction in MCF 10a cells; MCF 10A DNA re-replication, Hoechst nuclear intensity, 48 h; Potency, µM (series often up to 46.1 µM), inactives show at the top dose activity, positive = re-replication, actives largely listed as activators; 2.9% of 350,000 active; AID 624296; further: potency means the concentration at half of the fitted maximal effect; % of control where 0% means no effect; nearly all actives have a fitted effect of over 50% in size
Giardia killer: Giardia lamblia killing. 0.15% of 340,000 active. activity change, % at 7.66 µM, hits read low. Giardia lamblia trophozoite viability; in the data active means activity change below about -80%; inconclusive means between about -30% and that limit;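 further: parasites exposed to compound for two days anaerobically before the ATP read; on the % scale 0 is the no-effect control and ±100 the full control effect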
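Trophozoites 100 cells/well + cpd; 48 hrs, 37 deg C, anaerobic. ATPLite 1-Step added, 15-30 min RT, luminescence read (ATP-based viability).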
Active calls of the source: *; i = inactive; ? = inconclusive; / = no result given; ! = a repeat was not active; [ ] = another dose, or the depositor's remark. Unless noted, the call rests on the fitted dose curve; in most records, active means well fitted curve in the direction sought with a large enough effect; inconclusive means small, poorly fitted or top-dose-only effect, or another doubt; inactive means no such curve, though single readings can be large; an effect the other way counts as inactive or inconclusive.

SMILES | KB-3-1 tox | KB-V1 cytotox | ASM inhibitor | SW480 rereplic | MCF10A rereplic | Giardia killer
CN(C)C(=S)SC(=S)N(C)C | / | / | / | 2.7µM* | 3% | /
COC(=O)C1=C(c2cc3ccccc3s2)C[C@@H]2CC[C@H]1N2C(=O)NCC1CC1 | i | i | 0% | -2% | 28% | -8
CC[C@@H]1[C@@H]2C[C@H]3[C@H]4N(C)c5ccccc5[C@@]45C[C@@H]([C@@H]2[C@@H]5O)N3[C@H]1O | / | / | / | -3%[20.6 µM] | 1%[20.6 µM] | /
O=C(NC(=O)c1c(F)cccc1F)Nc1cc(Cl)c(OC(F)(F)C(F)C(F)(F)F)cc1Cl (stereo not given) | / | / | / | 1% | 19% | /
Cc1ccccc1N1C(=O)NC(=O)/C(=C\c2cc(Br)c(N3CCOCC3)o2)C1=O | i | i | 3% | ? | 7.3µM* | 8
Cc1nn(Cc2ccccc2)c(Cl)c1C(=O)OC(C)C(=O)Nc1ccc(F)cc1Cl (stereo not given) | i | 3.3µM* | 0% | 7% | 21µM* | -12
O=C(c1ccc2c(c1)OCO2)N1CCC2(CC1)OCCO2 | i | i | 6% | -11% | -1% | 2
O=P(Oc1ccccc1)(Oc1ccccc1)C(Nc1ccccc1)c1ccccc1 (stereo not given) | ? | 13µM* | -1% | 18% | ? | -1
CCC(=Nc1ccc(OC)cc1OC)c1c(O)[nH]c(=O)[nH]c1=O | ? | 10µM* | 0% | -9% | ? | 18
O=c1[nH]c2ccccc2n1C1CCN(C(CCc2ccccc2)c2nnnn2C2CCCC2)CC1 (stereo not given) | ? | 3.3µM* | / | / | / | /
CC12CCC(=O)C=C1CCC1C2C(O)CC2(C)C(O)CCC12 (stereo not given) | ? | ? | 1% | -11% | -6% | 11
COc1cc(CN2CC3CC(C2)c2cccc(=O)n2C3)cc(OC)c1OC (stereo not given) | i | i | -1% | 1% | 26µM* | -8
CCCCCCn1c(=O)c(C(=O)Nc2c(C)n(C)n(-c3ccccc3)c2=O)c(O)c2ccccc21 | ? | 1.6µM* | -3% | -8% | -9% | -6
C[C@]12CC[C@H]3[C@@H](CCC4=CC(=O)CC[C@@]43C)[C@@H]1CC[C@@H]2C(=O)CO | ? | 8.2µM* | -4% | ? | ? | -30
O=C(Nc1ccc(C(F)(F)F)cc1)c1cccn(Cc2ccc3c(c2)OC(F)(F)O3)c1=O | 8.2µM* | 2.9µM* | -27% | -8% | ? | 9
O=Cc1cn(Cc2ccc([N+](=O)[O-])cc2)c2ccccc12 | 6.5µM* | ? | -6% | ? | 18µM* | -21
CCc1ccccc1NC(=O)c1cccn(Cc2ccccc2F)c1=O | i | i | / | / | / | /
CC(=O)O[C@@]12CO[C@@H]1C[C@@H](O)[C@@]1(C)C(=O)[C@H](O)C3=C(C)[C@@H](OC(=O)[C@H](O)[C@@H](NC(=O)c4ccccc4)c4ccccc4)C[C@@](O)([C@@H](OC(=O)c4ccccc4)C12)C3(C)C (stereo not given in full) | 0.01µM* | i | -3% | 8.2µM* | ? | -12
CC1=CC(=C2C(=O)NC(=S)NC2=O)C=C(C(F)(F)F)N1Cc1ccccc1 | 2.6µM* | 12µM* | -1% | 3.7µM* | 3.3µM* | 4
CCCCn1c(=O)c(C(=O)Nc2ccc(C)cn2)c(O)c2ccccc21 | i | ? | 0% | -3% | -2% | 5
O=c1[nH]c2ccccc2n1C1CCN(C(c2ccccc2)c2nnnn2-c2ccc3c(c2)OCCO3)CC1 (stereo not given) | ? | 16µM* | / | / | / | /
COc1ccccc1-c1nn2c(=O)cc(CN3CCN(C(=O)COc4ccccc4Cl)CC3)nc2s1 | i | i | / | / | / | /
Cc1ccc(-n2c(/C=C/c3cccc4ccccc34)nc3ccccc3c2=O)cc1 | i | i | / | / | / | /
COc1cc2c(cc1OC)-c1c(OC)c(OC)c(OC)c3ccnc(c13)C2=O | i | ? | -1% | 8.2µM* | ? | -83*
CC(C(=O)c1c[nH]c2ccccc12)N1CCOCC1 (stereo not given) | i | i | 1% | ? | 9% | -1
SMILES | KB-3-1 tox | KB-V1 cytotox | ASM inhibitor | SW480 rereplic | MCF10A rereplic | Giardia killer
O=C1NC2C(=CC(O)C(O)C2O)c2cc3c(cc21)OCO3 (stereo not given) | 3.3µM* | 2.3µM* | 2% | 23% | ? | -5
CCOC(=O)[C@]12Cc3ccccc3[C@H]1N(CCC(=O)OC)C(=O)c1cc(OC)ccc12 | ? | 9.2µM* | / | / | / | /
CCCCC(CC)COP(=O)(OCC(CC)CCCC)OCC(CC)CCCC (stereo not given) | ? | ? | -4% | ? | 10% | 11
CCC(C)C(=O)N[C@@H](c1ccccc1)[C@@H](O)C(=O)O[C@H]1C[C@@]2(O)[C@@H](OC(=O)c3ccccc3)C3[C@](C)(C(=O)[C@H](OC(C)=O)C(=C1C)C2(C)C)[C@@H](O)C[C@H]1OC[C@@]31OC(C)=O (stereo not given in full) | 0.0065µM* | i | -3% | 1.6µM* | 73% | -1
COC(=O)[C@@H]1[C@@H]2C[C@H]3c4[nH]c5cc(OC)ccc5c4CCN3C[C@@H]2C[C@H](OC(=O)/C=C\c2cc(OC)c(OC)c(OC)c2)[C@H]1OC | / | / | / | 10%[20.6 µM] | 11%[20.6 µM] | /
CCCNc1nc(-c2cc(C(=O)Nc3ccccc3)on2)cc(C(C)C)n1 | ? | i | 2% | -2% | 14% | ?
Oc1ccccc1/C=N/[n+]1ccccc1 | i | i | 7% | -11% | -2% | ?
CCC(C)C1O[C@]2(C=CC1C)CC1CC(C/C=C(\C)[C@H](OC3CC(OC)C(O[C@H]4CC(OC)[C@@H](O)C(C)O4)C(C)O3)[C@@H](C)/C=C/C=C3\COC4C(O)C(C)=C[C@H](C(=O)O1)[C@@]34O)O2 (stereo not given in full) | / | / | / | 6% | ? | /
Cc1ccc(OP(=O)(NCc2ccccc2)Oc2ccc(C)cc2)cc1 | ? | 15µM* | -3% | ? | ? | 2
O=C1Nc2ccccc2/C1=C/c1cnc[nH]1 | i | ? | -6% | ? | ? | -1
Ic1ccccc1CN[C@@H]1C2CCN(CC2)[C@@H]1C(c1ccccc1)c1ccccc1 | ? | 16µM* | ? | -2% | ? | -3
Cc1ccc(-c2cc(-c3ccccc3)cc(-c3ccccc3)[n+]2-c2ccccc2)cc1 | ? | i | -3% | 13%[9.22 µM] | 23µM* | 13
CN1[C@@H]2CC[C@H]1CC(OC1c3ccccc3CCc3ccccc31)C2 (stereo not given in full) | i | ? | -1% | 3.2µM*! | -2% | -8
CC(C)(O)C(Cl)(Cl)Cl | / | / | / | 1% | 0% | /
O=[N+]([O-])c1ccc([As](=O)(O)O)cc1 | / | / | / | -7% | 4% | /
O=C1C2CCCN2C(c2cccs2)N1c1ccc(Cl)cc1 (stereo not given) | ? | ? | 1% | 3% | ? | 21
